Assay results: PubChem BioAssay (Tox21)
Results filed as inconclusive are left out. Active and inactive are the calls of the source. Unless noted, the call rests on the fitted dose curve; in most records, active means well fitted curve in the direction sought with a large enough effect in the repeat runs; inconclusive means weak or mixed curves; inactive means no such curve, though single readings can be large; an effect the other way counts as inactive or inconclusive.

Legend:
[1] = qHTS assay to identify small molecule agonists of the peroxisome proliferator-activated receptor delta (PPARd) signaling pathway - cell viability counter screen (AID 743211); further: nearly all actives have a fitted effect of over 55% in size
Method in brief: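 PPARd-bla HEK293H cells (3000/well) were pre-incubated 5 h at 37 C, then exposed to compound for 17 h at 37 C. After 2 h with LiveBLAzer substrate, CellTiter-Glo was added to the same wells; luminescence read after 30 min at room temperature.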

[2] = biological target: Peroxisome proliferator-activated receptor delta (Homo sapiens) (UniProt Q03181); assay: qHTS assay to identify small molecule agonists of the peroxisome proliferator-activated receptor delta (PPARd) signaling pathway (AID 743212; calls by dose curve)
Method in brief: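 Quantitative high-throughput agonist screen in a HEK293H beta-lactamase reporter line under UAS control. Compounds in DMSO, at 37 C. Fluorescence read after 2 h with FRET substrate at room temperature.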

[3] = qHTS assay to identify small molecule antagonists of the peroxisome proliferator-activated receptor delta (PPARd) signaling pathway - cell viability counter screen (AID 743213); further: nearly all actives have a fitted effect of over 50% in size
Method in brief: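 PPARd-bla HEK293H cells were treated with compounds plus agonist L165041 (300 nM final) for 17 h at 37 C. Viability was then read in the same wells by CellTiter-Glo luminescence after 30 min at room temperature.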

[4] = biological target: Peroxisome proliferator-activated receptor delta (Homo sapiens) (UniProt Q03181); assay: qHTS assay to identify small molecule antagonists of the peroxisome proliferator-activated receptor delta (PPARd) signaling pathway (AID 743215; active means well fitted inhibition curve with a large enough effect in the signal ratio in the repeat runs, not every such curve was filed as active; the % refers to the signal ratio;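 further: cells stimulated with agonist L165041 at 300 nM final during compound exposure; series mostly up to about 62 µM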)
Method in brief: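 Antagonist-mode beta-lactamase reporter screen: HEK293H cells with UAS-bla under PPARd control, stimulated by 300 nM L165041 (final) alongside test compound for 17 h at 37 C, then FRET fluorescence after 2 h substrate incubation.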

[5] = biological target: Bile acid receptor (Homo sapiens) (UniProt Q96RI1); assay: qHTS assay to identify small molecule antagonists of the farnesoid-X-receptor (FXR) signaling pathway (AID 743217; active means well fitted inhibition curve with a large enough effect in the signal ratio in the repeat runs, not every such curve was filed as active; the % refers to the signal ratio)
Method in brief: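 Beta-lactamase reporter under UAS control in HEK 293T cells; compound exposure 16 h at 37 °C in the presence of chenodeoxycholic acid (50 uM final); signal from B/G FRET substrate after 2 h at room temperature.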

[6] = qHTS assay to identify small molecule agonists of the farnesoid-X-receptor (FXR) signaling pathway - cell viability counter screen (AID 743218); further: nearly all actives have a fitted effect of over 45% in size
Method in brief: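 In GeneBLAzer FXR-UAS-bla HEK 293T cells, compounds act for 16 h at 37 C. Cell viability is then scored in the reporter wells by CellTiter-Glo, 30 min at RT, luminescence.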

[7] = biological target: Bile acid receptor (Homo sapiens) (UniProt Q96RI1); assay: qHTS assay to identify small molecule agonists of the farnesoid-X-receptor (FXR) signaling pathway (AID 743220; active means well fitted activation curve with a large enough effect in the signal ratio in the repeat runs, not every such curve was filed as active; the % refers to the signal ratio)
Method in brief: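 Beta-lactamase reporter under UAS control in GeneBLAzer FXR HEK 293T cells (5000/well) measured with LiveBLAzer FRET substrate after 2 h at room temperature. Compound exposure lasted 16 h at 37C.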

[8] = qHTS assay to identify small molecule antagonists of the farnesoid-X-receptor (FXR) signaling pathway - cell viability counter screen (AID 743221; active means well fitted cell-killing curve with a large enough effect in the repeat runs, not every such curve was filed as active; further: nearly all actives have a fitted effect of over 50% in size)
Method in brief: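 GeneBLAzer FXR-UAS-bla HEK 293T cells, compound plus chenodeoxycholic acid (50 uM final), 16 h at 37 C. CellTiter-Glo added to the same wells after the beta-lactamase read; luminescence read after 30 min at room temperature as viability.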

[9] = biological target: Vitamin D3 receptor (Homo sapiens) (UniProt P11473); assay: qHTS assay to identify small molecule antagonists of the vitamin D receptor (VDR) signaling pathway (AID 743223; active means well fitted inhibition curve with a large enough effect in the signal ratio in the repeat runs, not every such curve was filed as active; the % refers to the signal ratio)
Method in brief: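 VDR-bla cells were treated with compound plus 3 nM final 1alpha,25-dihydroxyvitamin D3 for 16 h at 37C. Beta-lactamase reporter read by B/G FRET substrate fluorescence after 2 h at room temperature. qHTS format.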

[10] = biological target: Vitamin D3 receptor (Homo sapiens) (UniProt P11473); assay: qHTS assay to identify small molecule agonists of the vitamin D receptor (VDR) signaling pathway (AID 743222; calls by dose curve)
Method in brief: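 Agonist activity measured in VDR-bla reporter cells. Exposure 16 h, 37C, 5% CO2; detection by B/G FRET substrate, 2 h RT.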
On the % scale 0 is the no-effect control and ±100 the full control effect.

Sequence of Bile acid receptor (Homo sapiens) (Q96RI1 whole entry, looked up): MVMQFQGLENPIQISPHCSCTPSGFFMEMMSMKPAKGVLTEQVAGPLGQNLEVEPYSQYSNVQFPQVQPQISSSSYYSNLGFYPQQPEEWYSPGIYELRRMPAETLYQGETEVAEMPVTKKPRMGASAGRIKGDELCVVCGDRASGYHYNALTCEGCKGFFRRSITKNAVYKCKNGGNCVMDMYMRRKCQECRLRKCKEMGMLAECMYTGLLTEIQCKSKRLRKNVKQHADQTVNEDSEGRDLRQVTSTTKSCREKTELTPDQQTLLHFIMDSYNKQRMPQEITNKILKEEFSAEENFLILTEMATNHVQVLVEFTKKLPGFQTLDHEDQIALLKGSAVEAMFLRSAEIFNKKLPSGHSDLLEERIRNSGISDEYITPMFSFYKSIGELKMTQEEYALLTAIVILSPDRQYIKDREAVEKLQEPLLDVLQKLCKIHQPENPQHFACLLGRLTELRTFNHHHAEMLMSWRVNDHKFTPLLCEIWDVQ
Sequence of Vitamin D3 receptor (Homo sapiens) (P11473 whole entry, looked up): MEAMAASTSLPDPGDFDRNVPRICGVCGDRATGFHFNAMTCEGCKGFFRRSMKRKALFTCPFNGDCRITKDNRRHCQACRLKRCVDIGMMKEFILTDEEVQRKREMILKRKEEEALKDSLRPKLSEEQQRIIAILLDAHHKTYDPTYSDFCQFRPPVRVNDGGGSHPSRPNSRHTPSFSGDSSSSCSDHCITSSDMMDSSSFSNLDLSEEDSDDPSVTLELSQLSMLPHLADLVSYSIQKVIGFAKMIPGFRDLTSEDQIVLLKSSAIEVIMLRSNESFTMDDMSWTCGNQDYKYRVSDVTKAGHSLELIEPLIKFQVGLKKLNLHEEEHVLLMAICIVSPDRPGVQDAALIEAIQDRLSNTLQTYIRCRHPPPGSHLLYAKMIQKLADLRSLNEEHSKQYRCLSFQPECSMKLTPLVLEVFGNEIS
Sequence of Peroxisome proliferator-activated receptor delta (Homo sapiens) (Q03181 whole entry, looked up): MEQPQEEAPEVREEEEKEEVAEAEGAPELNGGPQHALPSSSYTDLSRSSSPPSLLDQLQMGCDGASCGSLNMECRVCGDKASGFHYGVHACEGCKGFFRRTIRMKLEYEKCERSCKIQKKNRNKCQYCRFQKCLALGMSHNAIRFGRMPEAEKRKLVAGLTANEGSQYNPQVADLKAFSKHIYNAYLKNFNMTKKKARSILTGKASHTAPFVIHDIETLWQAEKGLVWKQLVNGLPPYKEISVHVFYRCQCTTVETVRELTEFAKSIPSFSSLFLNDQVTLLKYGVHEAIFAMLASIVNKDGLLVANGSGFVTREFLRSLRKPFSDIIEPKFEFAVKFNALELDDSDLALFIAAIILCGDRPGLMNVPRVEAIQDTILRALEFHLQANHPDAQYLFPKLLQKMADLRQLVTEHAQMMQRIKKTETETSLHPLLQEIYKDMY

Cc1cc(O)c(C(C)C)cc1Cl
inactive: Potency [1] | Potency [2] | Potency [3] | Potency [4] | Potency [5] | Potency [6] | Potency [7] | Potency [8] | outcome [9]

CCC(C)(C)C1CCC(O)CC1 (stereo not given)
inactive: Potency [1] | Potency [2] | Potency [3] | Potency [4] | Potency [6] | Potency [8] | outcome [10]

CC1(C)C(=O)N(Br)C(=O)N1Cl
inactive: Potency [1] | Potency [2] | Potency [3] | Potency [4] | Potency [6] | Potency [8] | outcome [10] | outcome [9]

COc1cc2[nH]c(=O)[nH]c(=O)c2cc1OC
inactive: Potency [1] | Potency [2] | Potency [3] | Potency [4] | Potency [6] | Potency [8] | outcome [10] | outcome [9]

Cc1ccc(S)cc1
inactive: Potency [1] | Potency [2] | Potency [3] | Potency [4] | Potency [6] | Potency [8]

NC(=O)N(O)[C@@H]1C=C[C@H](Oc2cccc(Oc3ccc(F)cc3)c2)C1
inactive: Potency [1] | Potency [2] | Potency [3] | Potency [4] | Potency [5] | Potency [7] | Potency [8] | outcome [9]

CC(=O)OCC(=O)[C@@]12OC(C)(C)O[C@@H]1C[C@H]1[C@@H]3C[C@H](F)C4=CC(=O)C=C[C@]4(C)[C@@]3(F)[C@@H](O)C[C@@]12C
inactive: Potency [1] | Potency [2] | Potency [3] | Potency [4] | Potency [6] | Potency [8] | outcome [10]

C1COCO1
inactive: Potency [1] | Potency [2] | Potency [3] | Potency [4] | Potency [6] | Potency [8] | outcome [10]

O=C(O)Cc1ccc(-c2ccccc2)cc1
inactive: Potency [1] | Potency [2] | Potency [3] | Potency [4] | Potency [6] | Potency [8] | outcome [10] | outcome [9]

c1ccc(COCc2ccccc2)cc1
inactive: Potency [1] | Potency [2] | Potency [3] | Potency [4] | Potency [5] | Potency [6] | Potency [7] | Potency [8] | outcome [9]

Cc1nc2ccccn2c(=O)c1CCN1CCC(C(=O)c2ccc(F)cc2)CC1
inactive: Potency [1] | Potency [2] | Potency [3] | Potency [4] | Potency [5] | Potency [6] | Potency [7] | Potency [8] | outcome [9]

O=C(O)C(Cc1cc(I)c(O)c(I)c1)c1ccccc1 (stereo not given)
inactive: Potency [1] | Potency [2] | Potency [3] | Potency [4] | Potency [6] | Potency [8]

NC(=O)Nc1ccc(Cl)c(Cl)c1
inactive: Potency [1] | Potency [2] | Potency [3] | Potency [4] | Potency [5] | Potency [6] | Potency [7] | Potency [8] | outcome [9]

CCOC(=O)OCC
inactive: Potency [1] | Potency [2] | Potency [3] | Potency [4] | Potency [6] | Potency [8] | outcome [10]

CC(CCc1ccc2c(c1)OCO2)NN (stereo not given)
inactive: Potency [1] | Potency [2] | Potency [3] | Potency [4] | Potency [6] | Potency [8]

c1cnc2c(n1)CCCC2
inactive: Potency [1] | Potency [2] | Potency [3] | Potency [4] | Potency [6] | Potency [8] | outcome [10] | outcome [9]

CC1=NN(c2ccc(C(=O)O)cc2)C(=O)C1
inactive: Potency [1] | Potency [2] | Potency [3] | Potency [4] | Potency [6] | Potency [8] | outcome [10]

CN1Cc2cc(C(=O)N3CCC(C4CCNCC4)CC3)ccc2N[C@@H](CC(=O)O)C1=O
inactive: Potency [1] | Potency [2] | Potency [3] | Potency [4] | Potency [6] | Potency [8]

CC(=O)Nc1ccccc1C
inactive: Potency [1] | Potency [2] | Potency [3] | Potency [4] | Potency [6] | Potency [8] | outcome [10]

CC(COc1ccc(C(C)(C)C)cc1)OS(=O)OCCCl (stereo not given)
inactive: Potency [1] | Potency [2] | Potency [3] | Potency [4] | Potency [6] | Potency [7] | Potency [8] | outcome [9]

COC(OC)(C(=O)c1ccccc1)c1ccccc1
inactive: Potency [1] | Potency [2] | Potency [3] | Potency [4] | Potency [6] | Potency [8] | outcome [10] | outcome [9]

CCC1(C)CC(=O)NC1=O (stereo not given)
inactive: Potency [1] | Potency [2] | Potency [3] | Potency [4] | Potency [6] | Potency [8]

C[N+](C)(C)CCOC(N)=O
inactive: Potency [1] | Potency [2] | Potency [3] | Potency [4] | Potency [5] | Potency [6] | Potency [7] | Potency [8] | outcome [9]

CCCCOC(=O)CCS
inactive: Potency [1] | Potency [2] | Potency [3] | Potency [4] | Potency [6] | Potency [7] | Potency [8] | outcome [10]

C=CC(=C)CCCC(C)(C)OC(C)=O
inactive: Potency [1] | Potency [2] | Potency [3] | Potency [4] | Potency [6] | Potency [8] | outcome [10]

CC(=O)CC(c1ccc([N+](=O)[O-])cc1)c1c(O)c2ccccc2oc1=O (stereo not given)
inactive: Potency [1] | Potency [2] | Potency [3] | Potency [4] | Potency [6] | Potency [8] | outcome [10]

C[Si](NC1CCCCC1)(NC1CCCCC1)NC1CCCCC1
inactive: Potency [1] | Potency [2] | Potency [3] | Potency [4] | Potency [5] | Potency [6] | Potency [7] | outcome [10] | outcome [9]

CC(=O)OCC(=O)[C@H]1CC[C@H]2[C@@H]3CCC4=CC(=O)CC[C@]4(C)[C@H]3CC[C@]12C
inactive: Potency [1] | Potency [2] | Potency [3] | Potency [5] | Potency [6] | Potency [7] | Potency [8] | outcome [10] | outcome [9]

CC1CN(c2cc3c(cc2F)c(=O)c(C(=O)O)cn3-c2ccc(F)cc2F)CCN1 (stereo not given)
inactive: activity change, negative = cytotoxicity [1] -0.433% [at 5.95 µM] | activation [2] 3.73% [at 5.95 µM] | viability change, negative = cytotoxic [3] 12.1% [at 6.26 µM] | ratio activity, negative = inhibition [4] 1.55% [at 6.26 µM] | viability change, negative = cytotoxic [6] 19.1% [at 5.95 µM] | activity change, negative = cytotoxicity [8] -0.0684% [at 5.95 µM] | activity change, negative = inhibition [9] 0.481% [at 6.95 µM]
